Source: PubChem BioAssay (several laboratories)
An excerpt weighted towards active compounds, which were near 3.8% of everything screened.
TIM10 inh – growth inhibitors of isogenic TIM10 control yeast, primary screen, counter-screen for tim10-1 yeast inhibitor project, luminescence, uHTS. 330,000 tested, 1.4% active. AID 463195, 2010. inhibition, % at 10 µM. S. cerevisiae TIM10 strain growth, BacTiter-Glo luminescence, 24 h;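 active = inhibition of 40% or more at the single tested concentration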;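 note: wild-type TIM10 isogenic control strain grown at permissive 25 °C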
tim10-1 inh – growth inhibitors of tim10-1 mutant yeast, primary screen, luminescence, uHTS | inhibition, % at 20 µM | 330,000 tested, 2.2% active | S. cerevisiae tim10-1 ts strain growth, BacTiter-Glo, 24 h;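 active = inhibition of at least 40%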;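 note: mutant grown at 25 °C; 0% = DMSO wells with yeast and 100% = wells holding no yeast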
PfHsp90 set2 – growth inhibition of PfHsp90-expressing yeast, primary screen, antimalarial PfHsp90 inhibitor project, S. cerevisiae, BacTiter-Glo luminescence, single point, set 2 | inhibition, % at 9.4 µM | BacTiter-Glo ATP, 48 h; yeast lacking PDR1 and PDR3 efflux regulators | 310,000 tested, 0.32% active;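 active = every replicate shows inhibition above about 80%, whatever the replicate mean, limit read from the data; inconclusive = mean inhibition reaches the set limit but some replicate falls short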;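 note: 0% = DMSO neutral controls and 100% = 20 µM radicicol positive controls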
Beta2AR agonist – beta2AR agonists driving receptor internalization, primary screen, cell-based, FAP fluorogen, flow cytometry. AID 504454, 2011. 340,000 tested, 0.43% active. Am2.2-beta2AR cells. Beta-2 adrenergic receptor (Homo sapiens), P07550. response, % (no concentration beside the values);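 active = response above a set limit, near 3 SD of response in nonfluorescent compounds, cut at about 42% in these data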
Target sequence (P07550 whole entry, looked up): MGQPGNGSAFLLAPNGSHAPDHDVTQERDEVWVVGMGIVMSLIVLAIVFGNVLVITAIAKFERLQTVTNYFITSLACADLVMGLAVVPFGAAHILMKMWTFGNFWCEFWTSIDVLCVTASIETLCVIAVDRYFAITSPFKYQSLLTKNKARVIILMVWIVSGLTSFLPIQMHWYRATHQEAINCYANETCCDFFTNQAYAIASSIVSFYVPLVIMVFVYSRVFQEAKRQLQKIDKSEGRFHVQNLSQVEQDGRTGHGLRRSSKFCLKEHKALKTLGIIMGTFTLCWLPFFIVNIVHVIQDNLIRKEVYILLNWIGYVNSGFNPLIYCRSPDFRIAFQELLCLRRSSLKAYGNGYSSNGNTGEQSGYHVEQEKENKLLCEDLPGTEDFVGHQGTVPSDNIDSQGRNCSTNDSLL
tim23-1 inh – growth inhibitors of tim23-1 mutant yeast, primary screen, luminescence, uHTS; S. cerevisiae tim23-1 growth, BacTiter-Glo luminescence, 24 h; inhibition, % at 20 µM; 330,000 tested, 1.3% active;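 active = growth inhibition of the mutant yeast at or above 50%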;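 note: temperature-sensitive mutant grown at 25 °C; plate controls were DMSO-treated mutant yeast for no effect and medium wells lacking yeast for full effect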
Numbers without * were called inactive; i = inactive; ? = inconclusive; · = no result given; + = active, no number.

SMILES	TIM10 inh	tim10-1 inh	PfHsp90 set2	Beta2AR agonist	tim23-1 inh
CCN1C/C(=C\c2cccc([N+](=O)[O-])c2)C(=O)/C(=C/c2cccc([N+](=O)[O-])c2)C1	·	·	95*	85*	·
Cc1cccc(CN2C(=O)CSc3ccc(C(=O)NC4CC4)cc32)c1	14	15	1	-20	13
CSc1ccccc1OCc1cc(C(=O)N2CCN(C)C(c3ccccc3)C2)no1 (stereo not given)	6	35	135*	-1	48
Cc1cc(-n2c(C)cc(C(=O)CCl)c2C)no1	22	26	15	65*	27
CCN(C(=O)COC(=O)C(C)(C)Oc1ccc(Cl)cc1)c1c(N)n(Cc2ccccc2)c(=O)[nH]c1=O	·	·	5	-5	·
O=C(CCSc1nnc(-c2ccncc2)o1)Nc1ccc(Cl)cc1	-60	-23	96*	-19	i
Cc1csc(NC(=O)CSc2nc3[nH]c(=O)cc(O)c3s2)n1	·	·	13	93*	·
Cc1nc(-c2cccnc2)sc1C(=O)N/N=C/c1ccccc1Cl	26	6	-5	42*	6
COc1cc(CCC(=O)OCC(=O)N2CCc3ccccc32)cc(OC)c1OC	12	26	0	1	32
O=C(NCCCCCCNC(=O)OCc1ccccc1)OCc1ccccc1	·	·	·	-5	·
CSc1nncc(/C(C)=N\Nc2ccccc2C)n1	7	-11	5	48*	0
Cc1ccc2occ(/C=N/NC(=O)c3ccc(Cl)cc3)c(=O)c2c1	6	19	9	7	41
CC(=O)C1=C(c2ccc(Br)cc2)C(=O)c2ccccc2C1=O	·	·	102*	29	·
Cc1ccc(C2=NS(=O)(=O)N(C)C(C(=O)Nc3cc(C)n(CC(=O)N4CCC(C)CC4)n3)=C2)cc1	-5	-17	-4	-10	1
Cc1ccc(Oc2c(C(N)=O)cc([N+](=O)[O-])cc2[N+](=O)[O-])cc1	22	2	2	57*	36
O=C(c1c[nH]c(C(=O)C(Cl)(Cl)Cl)c1)c1c(F)cccc1F	-22	9	24	46*	17
COc1ccc(C(=O)COC(=O)c2cc([N+](=O)[O-])ccc2N2CCOCC2)c(OC)c1	-115	-28	+	-14	-44
O=C(COc1ccc(F)cc1)Nc1nnc(S(=O)(=O)N2CCCC2)s1	-2	-12	4	7	-8
O=C(CCSc1nnc(-c2ccncc2)o1)Nc1cccc(Cl)c1	-7	-12	·	-3	-16
CCCN(CC(=O)Nc1cc(Cl)ccc1Cl)C(=O)c1ccccn1	-2	-6	25	-2	10
O=c1[nH]c(=S)[nH]c2nccnc12	·	·	·	7	·
CCc1ccc(CNC(=O)c2ccc(OC3CCN(C(=O)COC)CC3)cc2)nc1	-1	-21	7	-9	1
Cc1nn(-c2ccccc2)c(Cl)c1C(=O)OCC(=O)NCCc1ccccc1	4	25	-1	5	25
N/C(=N\OC(=O)C(c1ccccc1)c1ccccc1)c1ccccn1	17	21	-6	58*	10
C=C(C)COc1ccc(-c2[nH]ncc2Oc2cccc(OC)c2)c(O)c1	39	-41	110*	14	13
SMILES	TIM10 inh	tim10-1 inh	PfHsp90 set2	Beta2AR agonist	tim23-1 inh
Oc1ccc(-n2nnnc2SCc2ccccc2Br)cc1	-9	-2	-69	-5	43
COC(=O)n1c(SC)nc2ccccc21	0	9	-11	78*	5
Cc1csc(CNc2ncnc3ccc(-c4cccc(Cl)c4)cc23)c1	-7	0	122*	17	38
COc1ccc2c(=O)c(-c3ccccc3)coc2c1	-2	-5	8	-5	17
CC(=O)Oc1ccc([C@@H]2COc3c(ccc4c3C=CC(C)(C)O4)C2)c(OC(C)=O)c1	6	3	-77	-3	11
O=C(NCCN1CCOCC1)c1ccc(/C=C2\Sc3ccccc3N(Cc3ccccc3F)C2=O)cc1	13	33	26	20	32
CCOC(=O)C1=C(N)n2c(s/c(=C\c3ccco3)c2=O)=C(C(=O)OC(C)C)C1c1ccco1 (stereo not given)	0	30	-4	65*	7
Cc1nnc(SCC(=O)N/N=C/c2cn(-c3ccccc3)nc2-c2ccccc2)n1-c1ccccc1	16	4	-1	64*	14
O=C(O/N=C(\c1ccccc1)c1ccccn1)c1cccc2ccccc12	9	29	29	1	45
Cc1ccc2nc3cc([N+](=O)[O-])cc([N+](=O)[O-])c3cc2c1	·	·	-6	59*	·
O=C1CC(N2CCCCCC2)C(=O)N1c1ccc2c(c1)OCO2 (stereo not given)	25	39	121*	-1	29
O=C(CSc1nc2[nH]c(=O)cc(O)c2s1)Nc1nncs1	·	·	21	22	·
CC(C)(C)c1nnc(N/N=C/c2ccccc2)n(N)c1=O	-22	11	-6	0	-17
CCCCNc1nc(N)nc(-c2cc(Cl)ccc2O)n1	-69	27	104*	6	21
CC1=CC(=O)C=C(C)C1=NOS(=O)(=O)c1ccccc1	·	·	106*	33	·
CC(NC(=O)Cn1ncc(Cl)c(Cl)c1=O)C12CC3CC(CC(C3)C1)C2 (stereo not given)	·	·	22	112*	·
O=C1C=CC(=O)N1c1ccc2c(c1)Cc1cc(F)ccc1-2	·	·	116*	4	·
O=C(c1ccc(N2CCN(S(=O)(=O)c3ccccc3)CC2)c([N+](=O)[O-])c1)N1CCOCC1	4	9	-23	3	12
CC(=O)c1cccc(NC(=O)COc2ccccc2C(=O)c2cc(C#N)c(=O)n(C3CCCCC3)c2)c1	-3	26	4	-17	12
C#CCOCCOCCOCCNc1nc(N2CCN(C(=O)CCCCCCCCCCNC(=O)[C@@H](CCSC)n3cc(CCO)nn3)CC2)nc(N2CCN(C(=O)CCCCCCCCCCNC(=O)[C@H]([C@@H](C)CC)n3cc(CCCCN=C(N)N)nn3)CC2)n1	8	11	12	78*	30
COc1ccc(-n2nc3c(N4CCC(C(=O)NCc5ccccc5C)CC4)nnc(C)c3c2C)cc1	13	12	-10	82*	16
O=C(Nc1ccc(N2CCCC2)cc1)C(Cl)c1ccccc1 (stereo not given)	9	25	-13	76*	5
Cc1ccccc1C(=O)N1[C@@H](C(C)C)COc2cc(Br)ccc2S1(=O)=O	·	·	35	14	·
O=C(N=Nc1c(O)[nH]c2ccccc12)Nc1ccccc1	·	·	-5	-11	·
CCOC(=O)c1sc(NC(=O)c2ccc(S(=O)(=O)N(C)C)cc2)cc1C	3	14	3	8	-2
